Laboratory results reported in PubChem BioAssay (NCI).
“And” between values parts separate entries of the source, which are not always exact repeats. Identical values can stand only once. The panel holds about 83,000 compounds, 20% with a hit somewhere; the sample as a whole holds those more often.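 48-hour exposure, single concentration, 96-well plates; percent growth endpoint where 0 means no net growth. Active: below 10.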 The source made the active and inactive calls.

Assays:
Assay in all cases: NCI-60 one-dose screen, 48 h (100 = growth as untreated, 0 = no growth, -100 = all killed)
Details in all cases: 10 µM unless noted
HCT-15 colon = system: HCT-15 colon
HT29 colon = system: HT29 colon
SNB-75 CNS = system: SNB-75 CNS
SNB-19 CNS = system: SNB-19 CNS
U251 CNS = system: U251 CNS
PC-3 prostate = system: PC-3 prostate
SK-MEL-5 melanoma = system: SK-MEL-5 melanoma
UACC-62 melanoma = system: UACC-62 melanoma
LOX IMVI melanoma = system: LOX IMVI melanoma
SK-MEL-28 melanoma = system: SK-MEL-28 melanoma

O=C(O)/C=C\C(=O)Nc1cccc2ccccc12
growth (HCT-15 colon): 102% (inactive) and 96.9% (inactive) | growth (HT29 colon): 98.1% (inactive) and 110% (inactive) | growth (SNB-75 CNS): 70% (inactive) and 83% (inactive) | growth (SNB-19 CNS): 104% (inactive) and 100% (inactive) | growth (U251 CNS): 94.2% (inactive) and 102% (inactive) | growth (PC-3 prostate): 103% (inactive) and 93.6% (inactive) | growth (SK-MEL-5 melanoma): 95.3% (inactive) and 108% (inactive) | growth (UACC-62 melanoma): 99.8% (inactive) and 79.8% (inactive) | growth (LOX IMVI melanoma): 102% (inactive) and 104% (inactive) | growth (SK-MEL-28 melanoma): 101% (inactive) and 116% (inactive)

O=C1C=C(Nc2ccccc2)c2ccccc2C1=O
growth (HCT-15 colon): 14.4% (inactive) and 88.9% (inactive) | growth (HT29 colon): 103% (inactive) and 119% (inactive) | growth (SNB-75 CNS): 23.5% (inactive) | growth (SNB-19 CNS): 45.3% (inactive) and 95.2% (inactive) | growth (U251 CNS): 96.6% (inactive) | growth (PC-3 prostate): 53.8% (inactive) and 76.8% (inactive) | growth (SK-MEL-5 melanoma): 74.2% (inactive) | growth (UACC-62 melanoma): 4.24% (active) and 97.1% (inactive) | growth (LOX IMVI melanoma): 71.6% (inactive) | growth (SK-MEL-28 melanoma): 105% (inactive) and 114% (inactive)

O=C1CSC2=NCCN12
growth (HCT-15 colon): 107% (inactive) and 97.2% (inactive) | growth (HT29 colon): 96.4% (inactive) and 91.5% (inactive) | growth (SNB-75 CNS): 87.5% (inactive) and 83.3% (inactive) | growth (SNB-19 CNS): 101% (inactive) and 112% (inactive) | growth (U251 CNS): 88.7% (inactive) and 91.1% (inactive) | growth (PC-3 prostate): 102% (inactive) and 121% (inactive) | growth (SK-MEL-5 melanoma): 88.9% (inactive) and 86.1% (inactive) | growth (UACC-62 melanoma): 87.1% (inactive) | growth (LOX IMVI melanoma): 94% (inactive) and 90.1% (inactive) | growth (SK-MEL-28 melanoma): 78.5% (inactive) and 85.8% (inactive)

NC(=O)NCCCC(N)C(=O)O (configuration not stated)
growth (HCT-15 colon): 109% (inactive) | growth (HT29 colon): 101% (inactive) | growth (SNB-75 CNS): 104% (inactive) | growth (SNB-19 CNS): 92.1% (inactive) | growth (U251 CNS): 96.2% (inactive) | growth (PC-3 prostate): 95.5% (inactive) | growth (SK-MEL-5 melanoma): 113% (inactive) | growth (UACC-62 melanoma): 102% (inactive) | growth (LOX IMVI melanoma): 67.6% (inactive) | growth (SK-MEL-28 melanoma): 99% (inactive)

CC1CCC2(OC1)OC1CC3C4CC=C5CC(O)CCC5(C)C4CCC3(C)C1C2C (configuration not stated)
growth (HCT-15 colon): 105% (inactive) | growth (HT29 colon): 108% (inactive) | growth (SNB-75 CNS): 83% (inactive) | growth (SNB-19 CNS): 96.1% (inactive) | growth (PC-3 prostate): 96.4% (inactive) | growth (SK-MEL-5 melanoma): 105% (inactive) | growth (UACC-62 melanoma): 90.6% (inactive) | growth (LOX IMVI melanoma): 91.2% (inactive) | growth (SK-MEL-28 melanoma): 115% (inactive)

CCCCOc1ccc(Nc2cc(Cl)ccc2C(=O)O)cn1
growth (HCT-15 colon): 104% (inactive) and 89.1% (inactive) | growth (HT29 colon): 115% (inactive) | growth (SNB-75 CNS): 98.7% (inactive) and 115% (inactive) | growth (SNB-19 CNS): 96.6% (inactive) and 106% (inactive) | growth (U251 CNS): 98.1% (inactive) and 96.9% (inactive) | growth (PC-3 prostate): 93.6% (inactive) | growth (SK-MEL-5 melanoma): 99.4% (inactive) and 102% (inactive) | growth (UACC-62 melanoma): 97.9% (inactive) and 98.1% (inactive) | growth (LOX IMVI melanoma): 107% (inactive) and 90.5% (inactive) | growth (SK-MEL-28 melanoma): 122% (inactive) and 113% (inactive)

O=C1c2c(O)ccc(O)c2C(=O)c2c(NCCNCCO)ccc(NCCNCCO)c21
growth (HCT-15 colon): -14.2% (active) and 3.08% (active) | growth (HT29 colon): -59.8% (active) and -43.2% (active) | growth (SNB-75 CNS): -90.4% (active) | growth (SNB-19 CNS): -40.6% (active) and -58.3% (active) | growth (PC-3 prostate): -28% (active) and -55.3% (active) | growth (SK-MEL-5 melanoma): -100% (active) | growth (UACC-62 melanoma): -91.9% (active) and -86.7% (active) | growth (LOX IMVI melanoma): -66.4% (active) and -76.2% (active)

Brc1ccc(SSc2ccc(Br)cc2)cc1
growth (HCT-15 colon): 77.3% (inactive) | growth (HT29 colon): 97.2% (inactive) | growth (SNB-75 CNS): 77.2% (inactive) | growth (SNB-19 CNS): 87.9% (inactive) | growth (U251 CNS): 65.8% (inactive) | growth (PC-3 prostate): 39.7% (inactive) | growth (SK-MEL-5 melanoma): 54.7% (inactive) | growth (UACC-62 melanoma): 96.9% (inactive) | growth (LOX IMVI melanoma): 3.5% (active) | growth (SK-MEL-28 melanoma): 97.6% (inactive)

O=c1[nH]cnc2c1ncn2C1OC(CO)C(O)C1O (configuration not stated)
growth (HCT-15 colon): 135% (inactive) and 124% (inactive) and 110% (inactive) | growth (HT29 colon): 116% (inactive) and 109% (inactive) | growth (SNB-75 CNS): 115% (inactive) and 99.9% (inactive) and 98.8% (inactive) | growth (SNB-19 CNS): 99.5% (inactive) and 106% (inactive) and 93.5% (inactive) | growth (U251 CNS): 108% (inactive) and 110% (inactive) and 102% (inactive) | growth (PC-3 prostate): 89.3% (inactive) and 81.6% (inactive) and 98.8% (inactive) | growth (SK-MEL-5 melanoma): 106% (inactive) and 109% (inactive) and 107% (inactive) | growth (UACC-62 melanoma): 96.1% (inactive) and 106% (inactive) and 98.6% (inactive) | growth (LOX IMVI melanoma): 101% (inactive) and 103% (inactive) and 91.7% (inactive) | growth (SK-MEL-28 melanoma): 113% (inactive) and 116% (inactive) and 118% (inactive)

CN(C)CC1CCCCCC(CN(C)C)C1=O (configuration not stated)
growth (HCT-15 colon): 7.44% (active) | growth (HT29 colon): 31.8% (inactive) | growth (SNB-75 CNS): 98.4% (inactive) | growth (SNB-19 CNS): 108% (inactive) | growth (U251 CNS): 89% (inactive) | growth (PC-3 prostate): 86.7% (inactive) | growth (SK-MEL-5 melanoma): 104% (inactive) | growth (UACC-62 melanoma): 91.9% (inactive) | growth (LOX IMVI melanoma): 81.3% (inactive) | growth (SK-MEL-28 melanoma): 94.8% (inactive)
